In PubChem BioAssay:
The source made the active and inactive calls.

What was measured:
[1] = tested on: PRMT1 (protein arginine N-methyltransferase 1); assay: small molecules binding arginine methyltransferase PRMT1 – biochemical, small-molecule microarray, 635 nm fluorescence, primary screen (AID 1088); conditions: higher = more signal;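 further: binding of Prmt1 protein to compounds spotted on small-molecule microarray slides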
[2] = growth effects on S. cerevisiae YJM789 – YJM789 clinical isolate, OD600, 24 h, basal, primary screen (AID 1089); conditions: higher = more signal, called active from +8 up or from −8 down;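 further: growth of clinical yeast isolate S. cerevisiae YJM 789 seeded 1000 cells per well; test concentration not given here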
[3] = S. pombe growth modifiers, basal conditions – strain 972, OD600, 24 h, no modulator, primary screen (AID 1090);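 further: basal condition with compound alone and no growth modifier present; test concentration not given here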; conditions: S. pombe 972 growth, higher = more signal, called active from +8 up or from −8 down
[4] = budding yeast growth modifiers under rapamycin – strain BY4716, OD600, 96 h, primary screen (AID 1091); further: test concentration not given here; conditions: S. cerevisiae BY4716 + rapamycin, higher = more signal, called active from +8 up or from −8 down
[5] = target: Torsin-1A-interacting protein 2 (Homo sapiens) (UniProt Q8NFQ8); assay: small molecules binding lysate-expressed LULL1 – cell lysate, human LULL1 lysate, 635/667 nm fluorescence, primary screen (AID 1092); conditions: small-molecule microarray, hLULL1 lysate binding, 635 nm fluorescence; higher = more signal;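 further: probe is lysate of COS7 cells overexpressing human LULL1; score merges per-feature 667 nm fluorescence with signal-to-noise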
[6] = optical density change of DRC41 E. coli – strain DRC41, OD650, 24 h, E. coli filamentation project, primary screen (AID 1093);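 further: MC1000 strain lacking acrAB efflux and sulA so SOS filamentation is blocked; test concentration not given here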; conditions: E. coli DRC41 growth, higher = more signal, called active from +8 up or from −8 down
[7] = probe aLefty2 binding to arrayed compounds – biochemical, biotinylated probe, 635/667 nm fluorescence, primary screen (AID 1094); conditions: small-molecule microarray, higher = more signal;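 further: score merges spot fluorescence near 667 nm with spot signal-to-noise ratio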
[8] = tested on: Noggin (protein binding on small-molecule microarray); assay: small molecules binding Noggin protein – biochemical, 635/667 nm fluorescence, primary screen (AID 1095); conditions: 635 nm fluorescence, higher = more signal;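 further: score merges 667 nm feature fluorescence with signal to noise over triplicate slides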
[9] = target: Neurogenic locus notch homolog protein 3 (Homo sapiens) (UniProt Q9UM47); assay: small molecules binding NOTCH3 protein – biochemical, 635/667 nm fluorescence, primary screen (AID 1096); conditions: small-molecule microarray, 635 nm fluorescence, higher = more signal
[10] = probe aEGFR binding to arrayed compounds – biochemical, biotinylated probe, 635/667 nm fluorescence, primary screen (AID 1097); conditions: small-molecule microarray, higher = more signal;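 further: probe is a biotinylated anti-EGFR antibody binding compounds printed on slides; score combines fluorescence near 667 nm and signal to noise of each spot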
[11] = tested on: Plasmodium falciparum Sir2 (PF13_0152, Sir2A); assay: Plasmodium falciparum Sir2A binding compounds – biochemical, small-molecule microarray, 635 nm fluorescence, primary screen (AID 1098); conditions: fluorescence 635 nm, higher = more signal;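 further: score merges spot fluorescence intensity with its signal-to-noise ratio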
[12] = probe aDKK1 binding to arrayed compounds – biochemical, biotinylated probe, 635/667 nm fluorescence, primary screen (AID 1099); conditions: small-molecule microarray, higher = more signal;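 further: score merges 667nm spot fluorescence with signal to noise across triplicate slides; reference of the scale not given here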
[13] = probe aCHRDL2 binding to arrayed compounds – biochemical, biotinylated probe, 635/667 nm fluorescence, primary screen (AID 1100); conditions: small-molecule microarray, higher = more signal
[14] = change in splice reporter luminescence, either direction, cell-based, HEK293, spliceosome inhibition project, primary screen (AID 1101); conditions: HEK293 splicing luciferase reporter, 24 h, higher = more signal, called active from +8 up or from −8 down;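 further: HEK293 cells carrying a splicing-competent luciferase reporter gene; test concentration not given here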
[15] = target: Fibroblast growth factor 10 (Homo sapiens) (UniProt O15520); assay: compounds binding fibroblast growth factor 10 – biochemical, small-molecule microarray, 635 nm fluorescence, primary screen (AID 1102); conditions: FGF10 binding, fluorescence 635 nm, higher = more signal
[16] = tested on: glycogen synthase kinase-3 (GSK3A per assay name; protocol says GSK3B); assay: compounds binding glycogen synthase kinase-3 – biochemical, small-molecule microarray, 635 nm fluorescence, GSK3A, primary screen (AID 1103); conditions: fluorescence 635 nm, higher = more signal; further: the record names both GSK3A and GSK3B
[17] = target: Epidermal growth factor receptor (Homo sapiens) (UniProt P00533); assay: compounds binding epidermal growth factor receptor – biochemical, small-molecule microarray, 635 nm fluorescence, primary screen (AID 1104); conditions: EGFR binding, higher = more signal;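 further: score merges 667 nm emission intensity with spot signal to noise over triplicate slides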
[18] = target: Follistatin-related protein 3 (Homo sapiens) (UniProt O95633); assay: compounds binding follistatin-related protein 3 – biochemical, small-molecule microarray, 635 nm fluorescence, primary screen (AID 1105); conditions: FSTL3 binding, higher = more signal;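 further: score merges emission near 667 nm and signal to noise per printed spot across three slides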
[19] = target: Dickkopf-related protein 1 (Homo sapiens) (UniProt O94907); assay: small molecules binding DKK1 protein – biochemical, small-molecule microarray, 635 nm fluorescence scan, primary screen (AID 1106); conditions: higher = more signal;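 further: score merges emission near 667 nm with signal to noise over three replicate slides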
[20] = tested on: Inhibin beta A chain (activin A); assay: small molecules binding activin A – biochemical, small-molecule microarray, 635 nm fluorescence scan, primary screen (AID 1107); conditions: INHBA, higher = more signal;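 further: mouse activin A protein probed at 4.33 µg/mL on printed slides; score merges bound-protein fluorescence near 667 nm with spot signal-to-noise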

Fibroblast growth factor 10 (Homo sapiens), sequence (O15520 whole entry, looked up): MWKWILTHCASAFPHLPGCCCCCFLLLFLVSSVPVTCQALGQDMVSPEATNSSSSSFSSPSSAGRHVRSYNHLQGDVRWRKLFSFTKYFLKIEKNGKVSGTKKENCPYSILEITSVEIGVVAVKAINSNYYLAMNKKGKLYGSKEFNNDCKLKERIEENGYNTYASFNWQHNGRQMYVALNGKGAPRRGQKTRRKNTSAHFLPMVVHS
Dickkopf-related protein 1 (Homo sapiens), sequence (O94907 whole entry, looked up): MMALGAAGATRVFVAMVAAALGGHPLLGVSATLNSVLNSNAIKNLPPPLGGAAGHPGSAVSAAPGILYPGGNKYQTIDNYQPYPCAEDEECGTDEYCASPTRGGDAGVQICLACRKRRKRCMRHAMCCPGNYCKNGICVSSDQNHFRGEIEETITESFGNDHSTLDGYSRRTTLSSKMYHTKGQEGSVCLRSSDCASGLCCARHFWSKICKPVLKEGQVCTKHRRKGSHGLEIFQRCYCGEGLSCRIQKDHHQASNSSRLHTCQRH
Neurogenic locus notch homolog protein 3 (Homo sapiens), sequence (Q9UM47 whole entry, looked up): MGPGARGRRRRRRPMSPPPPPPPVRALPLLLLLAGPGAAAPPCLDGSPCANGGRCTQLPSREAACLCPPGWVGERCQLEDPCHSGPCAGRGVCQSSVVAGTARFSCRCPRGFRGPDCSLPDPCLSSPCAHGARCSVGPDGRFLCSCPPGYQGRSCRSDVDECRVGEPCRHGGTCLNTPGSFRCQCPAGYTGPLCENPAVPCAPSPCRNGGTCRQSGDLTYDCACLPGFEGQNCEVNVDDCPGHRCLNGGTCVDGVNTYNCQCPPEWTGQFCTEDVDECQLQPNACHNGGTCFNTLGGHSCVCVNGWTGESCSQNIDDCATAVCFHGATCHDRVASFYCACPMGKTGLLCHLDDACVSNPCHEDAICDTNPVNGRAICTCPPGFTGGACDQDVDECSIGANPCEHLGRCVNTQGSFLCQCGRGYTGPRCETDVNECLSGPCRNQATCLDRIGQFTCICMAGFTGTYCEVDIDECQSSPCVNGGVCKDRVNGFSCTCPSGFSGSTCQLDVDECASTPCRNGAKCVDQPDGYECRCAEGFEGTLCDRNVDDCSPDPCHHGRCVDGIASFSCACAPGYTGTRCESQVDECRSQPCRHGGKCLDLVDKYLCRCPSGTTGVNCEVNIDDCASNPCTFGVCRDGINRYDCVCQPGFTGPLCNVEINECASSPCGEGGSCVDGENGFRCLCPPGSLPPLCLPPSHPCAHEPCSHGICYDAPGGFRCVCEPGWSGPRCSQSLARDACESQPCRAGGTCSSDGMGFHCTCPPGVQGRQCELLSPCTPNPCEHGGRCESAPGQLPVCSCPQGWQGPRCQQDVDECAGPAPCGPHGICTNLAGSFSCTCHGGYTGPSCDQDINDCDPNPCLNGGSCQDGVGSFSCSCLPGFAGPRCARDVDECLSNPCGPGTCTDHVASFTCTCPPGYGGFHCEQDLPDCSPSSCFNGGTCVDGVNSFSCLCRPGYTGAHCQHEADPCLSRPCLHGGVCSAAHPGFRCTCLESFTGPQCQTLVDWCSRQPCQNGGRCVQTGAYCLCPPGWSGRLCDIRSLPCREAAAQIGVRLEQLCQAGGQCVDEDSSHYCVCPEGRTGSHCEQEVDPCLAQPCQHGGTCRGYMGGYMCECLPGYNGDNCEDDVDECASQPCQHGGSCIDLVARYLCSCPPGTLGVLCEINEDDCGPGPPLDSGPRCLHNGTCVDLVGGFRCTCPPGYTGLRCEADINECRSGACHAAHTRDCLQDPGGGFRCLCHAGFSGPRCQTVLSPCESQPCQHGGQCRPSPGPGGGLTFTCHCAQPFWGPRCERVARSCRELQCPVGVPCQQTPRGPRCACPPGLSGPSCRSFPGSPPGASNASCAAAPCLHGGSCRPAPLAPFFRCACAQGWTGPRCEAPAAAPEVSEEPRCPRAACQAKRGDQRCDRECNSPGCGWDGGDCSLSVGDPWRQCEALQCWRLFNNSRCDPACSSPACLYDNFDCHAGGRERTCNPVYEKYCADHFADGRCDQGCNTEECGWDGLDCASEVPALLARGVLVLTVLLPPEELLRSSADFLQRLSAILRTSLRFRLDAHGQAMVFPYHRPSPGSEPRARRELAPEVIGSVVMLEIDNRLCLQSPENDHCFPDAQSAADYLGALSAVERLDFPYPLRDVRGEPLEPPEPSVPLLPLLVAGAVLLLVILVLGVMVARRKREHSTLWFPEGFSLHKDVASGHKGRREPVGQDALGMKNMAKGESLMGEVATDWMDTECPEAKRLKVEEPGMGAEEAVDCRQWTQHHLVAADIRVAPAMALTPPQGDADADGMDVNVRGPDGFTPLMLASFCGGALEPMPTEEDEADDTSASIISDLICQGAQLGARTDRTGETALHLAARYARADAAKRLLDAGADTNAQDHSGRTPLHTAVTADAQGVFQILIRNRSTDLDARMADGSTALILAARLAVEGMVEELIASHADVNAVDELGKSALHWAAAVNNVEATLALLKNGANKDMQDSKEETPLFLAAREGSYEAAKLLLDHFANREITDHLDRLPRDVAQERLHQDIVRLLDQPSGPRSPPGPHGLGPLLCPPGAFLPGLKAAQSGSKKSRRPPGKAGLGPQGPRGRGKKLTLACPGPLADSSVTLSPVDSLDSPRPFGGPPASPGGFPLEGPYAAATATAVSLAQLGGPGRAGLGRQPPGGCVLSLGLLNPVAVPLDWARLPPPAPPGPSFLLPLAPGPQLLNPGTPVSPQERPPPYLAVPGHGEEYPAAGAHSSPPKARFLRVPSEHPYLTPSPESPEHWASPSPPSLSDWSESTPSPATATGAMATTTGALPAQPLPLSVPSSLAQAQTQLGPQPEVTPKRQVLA
Follistatin-related protein 3 (Homo sapiens), sequence (O95633 whole entry, looked up): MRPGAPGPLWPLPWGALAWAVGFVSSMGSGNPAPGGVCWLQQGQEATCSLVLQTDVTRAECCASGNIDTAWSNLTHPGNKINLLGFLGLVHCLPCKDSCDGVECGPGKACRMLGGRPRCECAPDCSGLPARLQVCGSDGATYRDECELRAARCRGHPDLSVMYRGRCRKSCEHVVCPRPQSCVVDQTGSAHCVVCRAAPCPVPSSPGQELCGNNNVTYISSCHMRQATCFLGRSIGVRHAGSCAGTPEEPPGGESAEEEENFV
Torsin-1A-interacting protein 2 (Homo sapiens), sequence (Q8NFQ8 whole entry, looked up): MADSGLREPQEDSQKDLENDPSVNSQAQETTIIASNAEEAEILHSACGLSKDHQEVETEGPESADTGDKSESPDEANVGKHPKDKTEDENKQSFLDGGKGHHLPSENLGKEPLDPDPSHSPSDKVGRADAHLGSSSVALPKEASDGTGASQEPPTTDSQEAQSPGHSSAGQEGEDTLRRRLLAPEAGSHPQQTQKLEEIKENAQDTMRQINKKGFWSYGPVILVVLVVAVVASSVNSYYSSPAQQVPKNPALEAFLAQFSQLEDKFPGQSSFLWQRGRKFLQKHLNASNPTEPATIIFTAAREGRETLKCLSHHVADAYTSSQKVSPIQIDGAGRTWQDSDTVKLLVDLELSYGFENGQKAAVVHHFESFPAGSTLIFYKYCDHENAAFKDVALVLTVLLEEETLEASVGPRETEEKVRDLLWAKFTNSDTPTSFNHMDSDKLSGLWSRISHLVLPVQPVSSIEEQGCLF
Epidermal growth factor receptor (Homo sapiens), sequence (P00533 whole entry, looked up): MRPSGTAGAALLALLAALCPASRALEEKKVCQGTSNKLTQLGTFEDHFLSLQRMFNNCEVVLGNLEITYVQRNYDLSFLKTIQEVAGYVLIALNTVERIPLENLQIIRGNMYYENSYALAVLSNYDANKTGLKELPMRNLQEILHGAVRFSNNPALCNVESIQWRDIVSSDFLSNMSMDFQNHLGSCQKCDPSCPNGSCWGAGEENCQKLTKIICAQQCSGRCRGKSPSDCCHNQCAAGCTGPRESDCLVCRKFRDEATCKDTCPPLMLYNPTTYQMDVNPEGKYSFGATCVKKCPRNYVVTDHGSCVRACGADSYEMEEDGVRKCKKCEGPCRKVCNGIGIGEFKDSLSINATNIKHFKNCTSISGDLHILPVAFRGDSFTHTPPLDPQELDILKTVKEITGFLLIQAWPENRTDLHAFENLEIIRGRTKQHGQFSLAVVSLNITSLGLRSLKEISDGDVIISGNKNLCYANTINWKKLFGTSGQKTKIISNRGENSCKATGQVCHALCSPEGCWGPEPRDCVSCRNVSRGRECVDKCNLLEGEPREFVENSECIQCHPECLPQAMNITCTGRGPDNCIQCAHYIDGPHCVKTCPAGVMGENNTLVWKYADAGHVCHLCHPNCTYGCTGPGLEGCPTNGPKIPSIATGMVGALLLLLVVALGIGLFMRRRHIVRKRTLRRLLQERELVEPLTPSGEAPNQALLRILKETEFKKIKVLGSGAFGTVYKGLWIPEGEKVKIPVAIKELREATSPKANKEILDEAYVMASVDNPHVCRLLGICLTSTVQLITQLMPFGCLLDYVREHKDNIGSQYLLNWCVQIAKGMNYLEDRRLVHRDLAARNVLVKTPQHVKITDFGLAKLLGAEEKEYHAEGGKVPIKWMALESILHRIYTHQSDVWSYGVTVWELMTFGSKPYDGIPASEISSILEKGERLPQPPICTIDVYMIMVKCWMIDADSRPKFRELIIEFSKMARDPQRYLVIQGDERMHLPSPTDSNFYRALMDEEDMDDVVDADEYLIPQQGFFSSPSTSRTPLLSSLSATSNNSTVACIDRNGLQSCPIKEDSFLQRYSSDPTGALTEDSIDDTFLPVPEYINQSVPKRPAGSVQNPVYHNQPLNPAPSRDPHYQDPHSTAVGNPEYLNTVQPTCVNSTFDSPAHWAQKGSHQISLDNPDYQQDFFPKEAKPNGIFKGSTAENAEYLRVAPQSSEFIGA

SMILES | composite z-score [1] | z-score [2] | z-score [3] | z-score [4] | composite z-score [5] | z-score [6] | composite z-score [7] | composite z-score [8] | composite z-score [9] | composite z-score [10] | composite z-score [11] | composite z-score [12] | composite z-score [13] | z-score [14] | composite z-score [15] | composite z-score [16] | composite z-score [17] | composite z-score [18] | composite z-score [19] | composite z-score [20]
O=C1C[C@]2(c3ccc([N+](=O)[O-])cc3)C(=O)N(CCN3CCOCC3)c3cc(CO)ccc3[C@H]2N1CC12CC3CC(CC(C3)C1)C2 | -0.286 | -1.31 (inactive) | -0.324 (inactive) | -2.77 (inactive) | 1.81 | 0.679 (inactive) | 0.0023 | -0.323 | 0.111 | -0.156 | 0.39 | 0.398 | 0.793 | 0.14 (inactive) | -0.629 | 0.163 | -1 | -0.258 | -1.22 | 0.6
CN1C(=O)C2C(C1=O)C1C=C(CCCO)C2C(c2ccc(CN3CCCC3)cc2)N1C (stereo not given) | -0.0446 | -0.363 (inactive) | 0.652 (inactive) | -0.14 (inactive) | -0.0999 | 0.145 (inactive) | -0.193 | -0.347 | -0.575 | -0.133 | -0.583 | -0.32 | -0.268 | -0.451 (inactive) | -0.684 | -0.0315 | -0.576 | -0.186 | 0.142 | 0.523
COC(=O)C1(C)C=C2C(=C(c3ccccc3)C(=O)C2C)CN1 (stereo not given) | -0.722 | -0.269 (inactive) | 0.14 (inactive) | 0.654 (inactive) | 0.517 | -0.269 (inactive) | 0.498 | -1.44 | -0.904 | 0.0003 | 0.537 | 1.14 | 1.22 | 1.21 (inactive) | -0.174 | -0.824 | -0.709 | -1.29 | -1.16 | 1.45
COC(=O)[C@@H]1N=C(c2ccc(OCCCO)cc2)O[C@@H]1c1ccccc1N=[N+]=[N-] | 1.5 | -2.6 (inactive) | -7.5 (inactive) | -1.15 (inactive) | 3.01 | 1.2 (inactive) | 0.19 | -0.179 | 0.487 | -0.027 | 1.47 | 1.14 | 1.37 | -1.99 (inactive) | 0.046 | 0.981 | -0.356 | -0.0503 | -0.68 | 1.08
CCc1cc2c(nc1CC)CCN(CCC(C)=NOC(C)CN1CCCc3nc(C)c(C)cc31)C2 (stereo not given) | 1.37 | -2.1 (inactive) | -1.74 (inactive) | -1.28 (inactive) | 1.41 | 0.517 (inactive) | 0.696 | 1.13 | 0.986 | 0.391 | 1.05 | 0.612 | -0.242 | 0.211 (inactive) | 1.04 | 1.06 | 1.16 | 1.32 | 1.03 | 1.59
